D3 antag – D3 dopamine receptor (human) antagonism; P35462; D3R cells, DiscoveRx beta-arrestin luminescence, antagonist mode; hits give low values; max response, negative = inhibition, %; 360,000 compounds, 2.5% hits; AID 652054; in the data active means max response below about -50%; inconclusive means no clear call, values can overlap the other calls; further: on the % scale 0 is the no-effect control and ±100 the full control effect
Target sequence (P35462 whole entry, looked up): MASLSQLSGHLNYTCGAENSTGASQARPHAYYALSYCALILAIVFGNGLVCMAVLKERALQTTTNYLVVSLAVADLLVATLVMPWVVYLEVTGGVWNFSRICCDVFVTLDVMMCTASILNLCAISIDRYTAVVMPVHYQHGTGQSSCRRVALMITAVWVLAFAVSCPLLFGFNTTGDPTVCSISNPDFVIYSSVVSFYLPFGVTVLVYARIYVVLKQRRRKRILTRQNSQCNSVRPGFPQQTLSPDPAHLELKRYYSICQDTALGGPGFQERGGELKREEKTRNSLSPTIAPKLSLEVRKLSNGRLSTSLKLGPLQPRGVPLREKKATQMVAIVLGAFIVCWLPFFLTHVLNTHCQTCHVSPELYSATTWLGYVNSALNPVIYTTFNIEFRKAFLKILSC
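Cells expressing the human receptor were seeded at 1500 cells/well, incubated overnight at 37 degrees C in 5% CO2, then exposed to library compounds with dopamine controls for 90 minutes at 37 degrees C before luminescent detection.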
D3 ag – D3 dopamine receptor (human) agonism; 410,000 compounds, 0.58% hits; AID 652048; D3R DiscoveRx beta-arrestin cells, luminescence, 90 min; P35462; max activation, %; in the data active means max activation above about 30%; further: 0% is about no effect
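Cells at 1500/well, incubated overnight, then treated with pinned compounds (dopamine as control) for 90 min at 37 degrees C. DiscoveRx reagent added for 30 - 60 minutes at room temperature; luminescence read.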
TRPML1 inh – human mucolipin-1 channel inhibition; Q9GZU1; TRPML1-inducible cells, Ca2+ dye fluorescence, FDSS; hits give low values; inhibition of EC80 agonist-evoked calcium signal; activity change, negative = inhibition, % (concentration not given with the values); 390,000 compounds, 0.02% hits; in the data active means activity change below about -50%; inconclusive means between about -30% and that limit;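 further: stimulus is agonist 54-4 at its EC80 concentration; on the % scale 0 is the no-effect control and ±100 the full control effect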
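Calcium fluorescence in TRPML1-DL cells induced overnight with Tet: a 110 s read after compound pin addition, then a 110 s antagonist read after challenge with 54-4 at 4 uM final (EC80).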
TRPML1 agonist – agonists of human TRPML1 channel | Q9GZU1 | TRPML1-expressing cells, Ca2+ dye fluorescence, FDSS | activation, % (no concentration beside the values) | 410,000 compounds, 0.12% hits; in the data active means activation above about 50%; inconclusive means mostly about 30% to 49%; further: 0% is about no effect
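TRPML1-DL cells, Tet-induced overnight (~16 h, 37 degrees C), loaded 45-90 min at room temperature with Ca8 no-wash calcium dye plus quencher. FDSS fluorescence: 10 s baseline, compound pin-transfer, 110 s agonist read, then EC80 54-4 (4uM final) and 110 s antagonist read.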
* = called active by the depositor; ? = inconclusive; nt = no result given; ! = not active in a repeat. Most compounds without a hit are left out; they make up all but 2.9% or so of the library.

SMILES | D3 antag | D3 ag | TRPML1 inh | TRPML1 agonist
CC(C)OCc1cc(CN2CCN(c3cccc(C(F)(F)F)c3)CC2)c(O)c2ncccc12 | nt | -14 | -1 | 0
Cc1ccc(NC(=O)CCN2CCN(C/C=C/c3ccccc3)CC2)cc1 | -53* | -7 | 7 | 1
COc1ccc(C)cc1NC(=O)CCN1CCN(C/C=C/c2ccccc2)CC1 | -52* | -15 | -6 | 1
NC(=O)C[n+]1cccc(C(=O)Nc2ccccc2)c1 | -67* | 0 | 3 | 1
Cc1ccc(-c2cc3c(N4CCN(c5cc(C)ccc5C)CC4)nccn3n2)cc1 | nt | -2 | 1 | -1
CC1(C)NC(=O)N(c2ccc([N+](=O)[O-])c(C(F)(F)F)c2)C1=O | 16 | 36*! | -7 | 0
O=C(NC1CCCCCC1)C1CCN(C(=O)N2CCOc3ccccc32)CC1 | nt | 2 | -5 | 0
CSc1cccc(NC(=S)N2CCCN(Cc3cccc(Cl)c3)C2)c1 | ? | -15 | -18 | -1
O=C(CN1CCN(c2ccccc2)CC1)c1ccc2cc[nH]c2c1 | -63* | 2 | 0 | 0
CC(C)(C)c1ccc(C(=O)N2CC(=O)Nc3ccc(F)cc3C2c2ccc(F)cc2)cc1 (configuration not stated) | nt | -13 | 9 | 3
O=C1c2cccc3c(O)ccc(c23)C(=O)N1Cc1ccco1 | -14 | 4 | -19 | 99*
CCc1ccc2c(CN3CCN(S(=O)(=O)c4ccccc4F)CC3)cc(=O)oc2c1 | 4 | -9 | -9 | 3
O=C(Nc1ccc(Cl)c(C(F)(F)F)c1)C1Cc2c(-c3ccccc3)ccnc2O1 (configuration not stated) | ? | -1 | 44 | 0
CCC(=NCc1ccccc1)c1c(C(F)(F)F)[nH]n(-c2nc3ccccc3s2)c1=O | -60* | -10 | -5 | 1
CCC(=O)c1ccc(OCC(O)CN2CCN(c3ccccn3)CC2)cc1 (configuration not stated) | -20 | 91* | 0 | 0
Cc1c(C(=O)N2CCCCC2)oc2ccccc12 | 1 | -13 | 44 | 0
CN1CCN(C2=CC3=CC(=C(C#N)C#N)CCC3CC2)CC1 (configuration not stated) | -6 | -4 | -71* | 140*
O=C(COc1ccccc1C(=O)Nc1ccccc1)NC1CCCCC1 | nt | nt | nt | 4
O=C(COC(=O)CCc1c[nH]c2ccccc12)NC(c1ccccc1)c1ccccc1 | 5 | 39* | 15 | 0
CSc1ccc(C(=O)C2CCCN(C(=O)Cc3nonc3C)C2)cc1 (configuration not stated) | -84* | 16 | 0 | 0
C[N@+]12CCCC[C@@H]1CCC(=C(c1cccs1)c1cccs1)C2 | nt | -22 | nt | nt
CC(=O)N1CCc2c(sc(NC(=O)CSc3ccc(F)cc3)c2-c2nc3ccccc3s2)C1 | nt | -13 | -6 | 0
N#Cc1c(N)nc(SCC(=O)NC2CCCCC2)c(C#N)c1-c1ccc(Cl)cc1 | -12 | 46* | -3 | 0
COc1cc(OC)c(NC(=O)N2CCc3cc(S(=O)(=O)N4CCC(C)CC4)ccc32)cc1Cl | nt | 7 | -6 | 0
O=S(=O)(c1ccccc1Br)N1CCN(c2nc(-c3ccccc3)nc3ccccc23)CC1 | nt | nt | nt | -1
SMILES | D3 antag | D3 ag | TRPML1 inh | TRPML1 agonist
O=C(COc1cccc2ccccc12)NNC(=O)CSCCO | -50* | -3 | -6 | 1
Cc1ccc(CNC(C)c2ccccc2)cc1 (configuration not stated) | -55* | -8 | 20 | 1
Cc1ccccc1NC(=S)C1=C(O)c2sccc2N(C)S1(=O)=O | -88* | 4 | 11 | 0
COc1ccc(C(=O)CSc2nc(-c3ccccn3)nc(C)c2Cl)cc1 | -60* | -18 | -11 | 1
CC1=C/C(=N\NC(=S)Nc2cccnc2)CC(C)(C)C1 | -51* | -10 | 36 | -1
CCOc1ccccc1N1CCN(CC(O)COC2CCCc3ccccc32)CC1 (configuration not stated) | -89* | -22 | 2 | 0
N#CC(C#N)=C1C=C2C=C(N3CCCCCC3)CCC2CC1 (configuration not stated) | 17 | 6 | -16 | 100*
CCOc1cc(CN2CCN(c3ccc(C(C)=O)cc3)CC2)ccc1OC | -24 | -9 | 5 | 1
CCOc1ccc2ccccc2c1C(=O)N[C@@H]1C(=O)N2[C@@H]1SC(C)(C)[C@@H]2C(=O)O | 105 | 49*! | 4 | 0
